# Measurements: publication PMC8384837, “Expanding the binding specificity for RNA recognition by a PUF domain”
# Positions count from the first letter of the chain named.
# Legend:
# Experiment in all cases: yeast three-hybrid, YBZ-1, SC-Leu-His + 0.5 mM 3-AT, 4 days
# Conditions in all cases: tags: N-Gal4 AD-HA kept; label: inside an RPR1-promoter hybrid RNA with tandem MS2 sites; ssRNA
# PUM1 PUF domain R6-IFS = molecular target: T1, PUM1 PUF domain R6-IFS (Homo sapiens, UniProt Q14671 828-1176, N1043I;Y1044F;Q1047S)
# T1 sequence: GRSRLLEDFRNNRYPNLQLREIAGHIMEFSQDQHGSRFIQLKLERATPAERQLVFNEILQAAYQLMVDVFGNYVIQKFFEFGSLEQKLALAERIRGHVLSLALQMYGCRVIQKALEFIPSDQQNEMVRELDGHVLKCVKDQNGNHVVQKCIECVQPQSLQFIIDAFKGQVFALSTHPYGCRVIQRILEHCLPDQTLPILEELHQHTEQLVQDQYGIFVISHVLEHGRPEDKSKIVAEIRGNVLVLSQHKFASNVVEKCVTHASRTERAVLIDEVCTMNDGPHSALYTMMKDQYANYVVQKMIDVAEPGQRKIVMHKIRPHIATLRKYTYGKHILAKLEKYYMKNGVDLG
# How it was run: (§1)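 Sequencing with Illumina followed PCR amplification of the repeat regions from transformants grown four days on SC-Leu (input) or SC-Leu-His + 0.5 mM 3-AT (selection). The transformants were strain YBZ-1 with a LexA–MS2 coat fusion and a HIS3 reporter, carrying Pumilio-1 PUF domain libraries and matching RNA elements. The interaction score is the log change in variant frequency from input to selection, computed in log2 with a pseudocount of 1 for absent variants.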
# PUM1 PUF domain R2-LWV = PUM1 PUF domain R2-LWV (Homo sapiens, UniProt Q14671 828-1176, N899L;Y900W;Q903V)
# How it was run: as §1
# PUM1 PUF domain R6-HFR = molecular target: T2, PUM1 PUF domain R6-HFR (Homo sapiens, UniProt Q14671 828-1176, N1043H;Y1044F;Q1047R)
# T2 sequence: T1 sequence with I216H, S220R
# How it was run: as §1
# PUM1 PUF domain R6-KWK = molecular target: T3, PUM1 PUF domain R6-KWK (Homo sapiens, UniProt Q14671 828-1176, N1043K;Y1044W;Q1047K)
# T3 sequence: T1 sequence with I216K, F217W, S220K
# How it was run: as §1
# PUM1 PUF domain R8-LYW = PUM1 PUF domain R8-LYW (Homo sapiens, UniProt Q14671 828-1176, N1122L;Q1126W)
# How it was run: as §1
# PUM1 PUF domain R7-RRC = PUM1 PUF domain R7-RRC (Homo sapiens, UniProt Q14671 828-1176, S1079R;N1080R;E1083C)
# How it was run: as §1
# PUM1 PUF domain R3-WCL = PUM1 PUF domain R3-WCL (Homo sapiens, UniProt Q14671 828-1176, C935W;R936C;Q939L)
# How it was run: as §1
# PUM1 PUF domain R3-RIG = PUM1 PUF domain R3-RIG (Homo sapiens, UniProt Q14671 828-1176, C935R;R936I;Q939G)
# How it was run: as §1
# PUM1 PUF domain R1-GGQ = PUM1 PUF domain R1-GGQ (Homo sapiens, UniProt Q14671 828-1176, S863G;R864G)
# How it was run: as §1
sequence,measurement,setting,value
GGCUAGAACUAGUGGAUCCCCCGGCGCCCGGCGGCUCGAGCCCGGGUAAGUGAAAAUAGUCUGCAUGCCGCCGGGCGCCAUGCCUGCAGGUCGACUCUAGAAAACAUG,binding signal,PUM1 PUF domain R6-IFS,5.65 log2 enrichment (interaction score)
GGCUAGAACUAGUGGAUCCCCCGGCGCCCGGCGGCUCGAGCCCGGGUAAGUGUAAAAAGUCUGCAUGCCGCCGGGCGCCAUGCCUGCAGGUCGACUCUAGAAAACAUG,binding signal,PUM1 PUF domain R2-LWV,4.15 log2 enrichment (interaction score)
GGCUAGAACUAGUGGAUCCCCCGGCGCCCGGCGGCUCGAGCCCGGGUAAGUGUAAAUAGUCUGCAUGCCGCCGGGCGCCAUGCCUGCAGGUCGACUCUAGAAAACAUG,binding signal,PUM1 PUF domain R6-HFR,6.79 log2 enrichment (interaction score)
same,binding signal,PUM1 PUF domain R6-KWK,4.71 log2 enrichment (interaction score)
same,binding signal,PUM1 PUF domain R8-LYW,2.44 log2 enrichment (interaction score)
GGCUAGAACUAGUGGAUCCCCCGGCGCCCGGCGGCUCGAGCCCGGGUAAGUGCAAAUAGUCUGCAUGCCGCCGGGCGCCAUGCCUGCAGGUCGACUCUAGAAAACAUG,binding signal,PUM1 PUF domain R6-HFR,2.56 log2 enrichment (interaction score)
GGCUAGAACUAGUGGAUCCCCCGGCGCCCGGCGGCUCGAGCCCGGGUAAGUUUAAAUAGUCUGCAUGCCGCCGGGCGCCAUGCCUGCAGGUCGACUCUAGAAAACAUG,binding signal,PUM1 PUF domain R7-RRC,4.95 log2 enrichment (interaction score)
GGCUAGAACUAGUGGAUCCCCCGGCGCCCGGCGGCUCGAGCCCGGGUAAGUCUAAAUAGUCUGCAUGCCGCCGGGCGCCAUGCCUGCAGGUCGACUCUAGAAAACAUG,binding signal,PUM1 PUF domain R7-RRC,4.91 log2 enrichment (interaction score)
GGCUAGAACUAGUGGAUCCCCCGGCGCCCGGCGGCUCGAGCCCGGGUAAGUGUAAGUAGUCUGCAUGCCGCCGGGCGCCAUGCCUGCAGGUCGACUCUAGAAAACAUG,binding signal,PUM1 PUF domain R3-WCL,3.36 log2 enrichment (interaction score)
same,binding signal,PUM1 PUF domain R3-RIG,3.19 log2 enrichment (interaction score)
GGCUAGAACUAGUGGAUCCCCCGGCGCCCGGCGGCUCGAGCCCGGGUAAGUGUAAAUUGUCUGCAUGCCGCCGGGCGCCAUGCCUGCAGGUCGACUCUAGAAAACAUG,binding signal,PUM1 PUF domain R1-GGQ,2.33 log2 enrichment (interaction score)
GGCUAGAACUAGUGGAUCCCCCGGCGCCCGGCGGCUCGAGCCCGGGUAAGUGUAAAUCGUCUGCAUGCCGCCGGGCGCCAUGCCUGCAGGUCGACUCUAGAAAACAUG,binding signal,PUM1 PUF domain R1-GGQ,1.77 log2 enrichment (interaction score)
GGCUAGAACUAGUGGAUCCCCCGGCGCCCGGCGGCUCGAGCCCGGGUAAGUGUAAUUAGUCUGCAUGCCGCCGGGCGCCAUGCCUGCAGGUCGACUCUAGAAAACAUG,binding signal,PUM1 PUF domain R3-RIG,2.45 log2 enrichment (interaction score)
GGCUAGAACUAGUGGAUCCCCCGGCGCCCGGCGGCUCGAGCCCGGGUAAGCGUAAAUAGUCUGCAUGCCGCCGGGCGCCAUGCCUGCAGGUCGACUCUAGAAAACAUG,binding signal,PUM1 PUF domain R8-LYW,3.09 log2 enrichment (interaction score)
